Source: PubChem
An excerpt weighted towards active compounds, which were near 0.3% of everything screened.
Mm-Cpn inhibitor – inhibitors of Methanococcus maripaludis chaperonin TRiC (MmCpn) | 330,000 tested, 0.031% active | Potency, µM (titrated, usually from 76.9 µM), for the others: at the top dose activity, negative = inhibition, hits mostly inhibitors | AID 504842 | purified Mm-Cpn ATPase, ADP Transcreener TR-FRET; note: potency is the fitted concentration of half-maximal effect; % is set by controls: 0 for no effect and ±100 for the full control effect; nearly all actives have a fitted effect of over 80% in size
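Eu-cryptate anti-ADP/ADP-d2 competition gives a ratio inversely related to ADP. Enzyme at 25 nM was pre-exposed to compound for 10 min, then given 10 uM ATP for 30 min, 37°C throughout.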
CCT modulator – cytosolic chaperonin activity modulation; purified chaperonin ATPase assay, HTRF ADP detection, 30 min; activity change, % (concentration not given with the values), hits read low; 360,000 tested, 0.3% active; in the data active = activity change below about -30%; note: % is set by controls: 0 for no effect and ±100 for the full control effect
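TRiC at 40 or 20 nM final (batch-dependent) in 30 mM Tris pH 7.4, 100 mM KCl, 5 mM MgCl2, 1 mM DTT, with compound at single 76 uM and 10 uM ATP, 30 min at 37 deg C. ADP detected by HTRF Transcreener, 665/615 ratio.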
USP2a block – inhibitors of human ubiquitin-specific protease USP2a | O75604 | USP2 core, Ub-CHOP2 coupled fluorogenic reporter, 485/531 | Potency, µM (doses to about 38.3 µM), inactives show at the highest dose activity change, negative = inhibition, usual class: inhibitors | 330,000 tested, 0.01% active | AID 463254;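 note: potency is the fitted concentration of half-maximal effect; plate controls were DMSO wells for no effect and full inhibition by NEM control for full effect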
Target sequence (O75604 whole entry, looked up): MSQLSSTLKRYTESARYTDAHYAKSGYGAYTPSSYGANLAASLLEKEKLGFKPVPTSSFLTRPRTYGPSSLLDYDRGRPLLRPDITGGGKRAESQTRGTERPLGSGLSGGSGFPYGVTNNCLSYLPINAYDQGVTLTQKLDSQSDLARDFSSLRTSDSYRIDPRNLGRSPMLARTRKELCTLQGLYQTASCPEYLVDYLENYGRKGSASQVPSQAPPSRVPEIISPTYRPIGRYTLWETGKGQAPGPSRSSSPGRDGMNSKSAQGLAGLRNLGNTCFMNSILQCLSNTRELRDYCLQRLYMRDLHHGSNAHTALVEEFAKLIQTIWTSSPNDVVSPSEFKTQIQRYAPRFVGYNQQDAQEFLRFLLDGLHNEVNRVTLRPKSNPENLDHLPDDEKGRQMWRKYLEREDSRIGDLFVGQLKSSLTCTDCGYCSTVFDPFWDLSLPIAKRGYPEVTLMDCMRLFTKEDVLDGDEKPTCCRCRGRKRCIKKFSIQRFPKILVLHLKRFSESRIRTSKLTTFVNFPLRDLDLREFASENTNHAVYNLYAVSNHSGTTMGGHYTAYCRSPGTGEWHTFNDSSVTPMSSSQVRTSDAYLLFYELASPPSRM
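Cell-free coupled assay: 10nM USP2 core preincubated 30min RT with compound in Tris-HCl pH 8.0/CaCl2/CHAPS buffer, then 25nM Ub-CHOP2 and 25nM reporter substrate; fluorescence (Ex 485/Em 531) read after 60min RT, normalized to NEM inhibition, concentration-response curves fitted.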
ASM inhibitor – human S-ASM enzyme inhibition; placental ASM, HMU-PC fluorogenic substrate, 60 min; 340,000 tested, 0.006% active; Potency, µM (highest dose often 57.5 µM), inactives show at the top dose activity change, negative = inhibition, actives largely listed as inhibitors; P17405; note: potency is the fitted concentration of half-maximal effect
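Fluorogenic HMU-PC substrate (9 uM final) is turned over by placental ASM in 60 min at 37 C after a 10 min compound preincubation. Reaction ended by alkaline stop (pH 10), with fluorescence read at 386/447 nm.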
Active calls of the source: *. Unless noted, calls come from the whole dose curve; as a rule, active = well fitted curve in the direction sought with a large enough effect; inconclusive = small, poorly fitted or top-dose-only effect, or another doubt; inactive = no such curve, though single readings can be large; an effect the other way counts as inactive or inconclusive.

Screening COc1ccc2nc(CNC(=O)C3CCC(=O)N(CCc4ccccc4)C3)[nH]c2c1 (stereo unspecified) returned Mm-Cpn inhibitor -0.6%, CCT modulator -56.3*, USP2a block -1.4% and ASM inhibitor 2.4%.
`COc1ccccc1CNC(=O)c1cc2c(s1)CS(=O)(=O)C2` gave CCT modulator -0.9 and ASM inhibitor 0.0%.
`CS(=O)(=O)N1CCN(c2ccccc2NC(=O)Cc2ccccc2)CC1` gave Mm-Cpn inhibitor -0.6%, CCT modulator -0.2, USP2a block 2.2% and ASM inhibitor -3.5%.
Screening Cc1cc(C)cc(NS(=O)(=O)c2ccc3oc(=O)ccc3c2)c1 returned Mm-Cpn inhibitor 2.1%, CCT modulator -30.7*, USP2a block -0.9% and ASM inhibitor -0.1%.
For CN(CC(=O)NCCc1ccccc1)S(=O)(=O)c1cccs1 the results were Mm-Cpn inhibitor -0.4%, CCT modulator 1.9, USP2a block 1.0% and ASM inhibitor -2.7%.
For Cc1csc(=O)n1CC(=O)OCc1nnc(-c2ccc(Cl)cc2)o1 the results were Mm-Cpn inhibitor -0.3%, CCT modulator 1.3, USP2a block 1.6% and ASM inhibitor -0.4%.
CC(C)(C)N1C(=O)[C@H]2[C@@H](c3ccc(Br)cc3)N3C(=O)N(c4cccc(F)c4)C(=O)[C@@]3(C)[C@H]2C1=O was read as Mm-Cpn inhibitor -0.2%, CCT modulator -3.2, USP2a block 4.7% and ASM inhibitor -0.2%.
For CCOC(=O)C(=O)Cc1nc(OCc2ccccc2)cc(OCc2ccccc2)n1 the results were CCT modulator -39.1* and ASM inhibitor -0.9%.
For O=C(N/N=C/c1c[nH]c2ccccc12)c1cccc(O)c1 the results were Mm-Cpn inhibitor -0.9%, CCT modulator -5.7, USP2a block 1.7% and ASM inhibitor 1.1%.
Screening O=C(COC(=O)C1CCCCC1)NCc1ccc(Cl)cc1 returned Mm-Cpn inhibitor -1.3%, CCT modulator -0.6, USP2a block 1.5% and ASM inhibitor 0.4%.
`O=C(CN(CC1CCCO1)C(=O)CNS(=O)(=O)c1ccc(Cl)cc1)NCc1ccco1` (stereo unspecified) gave Mm-Cpn inhibitor -0.7%, CCT modulator -46.3*, USP2a block 0.5% and ASM inhibitor 4.8%.
Screening COC(=O)c1cc(=O)cc(C(=O)OC)o1 returned Mm-Cpn inhibitor -0.4%, CCT modulator -1.6, USP2a block 0.4% and ASM inhibitor 1.1%.
Screening CCOC(=O)[C@]12CCC=C1N(CCC1=CCCCC1)C(=O)[C@H](CC(=O)N1CCN(C(=O)C3CC3)CC1)C2 returned CCT modulator 0.3.
O=C(O)c1ccccc1NC(=O)C(Cc1ccccc1)N1C(=O)c2ccccc2C1=O (stereo unspecified) was read as Mm-Cpn inhibitor 2.7%, CCT modulator -32.4*, USP2a block 2.3% and ASM inhibitor 8.9%.
COC(=O)c1c(-c2ccccc2OC)sc2cc3c(cc12)OCO3 was read as Mm-Cpn inhibitor inconclusive, CCT modulator -1.0, USP2a block 3.9% and ASM inhibitor 32.1%.
For CN(CC(=O)Nc1ccc(Cl)c(C(F)(F)F)c1)C(=O)c1ccccc1SCC(=O)N1CCCC1 the results were CCT modulator -1.3 and ASM inhibitor -4.9%.
`CCS(=O)(=O)N1Cc2ccccc2CC1C(=O)Nc1ccc(OC)c(OC)c1` (stereo unspecified) gave Mm-Cpn inhibitor -8.6%, CCT modulator 0.8, USP2a block 3.0% and ASM inhibitor -5.1%.
`Cc1ccc(-c2nc(C(Cl)Cl)c3ccccc3n2)cc1` gave Mm-Cpn inhibitor 3.9%, CCT modulator -1.0, USP2a block -1.1% and ASM inhibitor -18.1%.
O=S(=O)(c1cccc(NC(=S)Nc2ccc(Br)cc2Cl)c1)N1CCOCC1 was read as Mm-Cpn inhibitor 1.4%, CCT modulator -62.7*, USP2a block -5.5% and ASM inhibitor -1.0%.
`CCOc1cccc(-c2nc(C(N)=O)c3[nH]c(=O)n(-c4cccc(Cl)c4)c3n2)c1O` gave Mm-Cpn inhibitor -2.7%, CCT modulator -37.5*, USP2a block 3.8% and ASM inhibitor 1.3%.
COc1cccc(CN2CC(C(=O)N(C)Cc3nc(C)cs3)CCC2=O)c1 (stereo unspecified) was read as Mm-Cpn inhibitor 1.0%, CCT modulator -30.9*, USP2a block -1.4% and ASM inhibitor 1.1%.
Screening COc1ccc2sc(-c3ccc(S(C)(=O)=O)cc3)c(C(=O)NCCc3c[nH]c4ccccc34)c2c1 returned Mm-Cpn inhibitor 28.2µM*, CCT modulator 1.6, USP2a block -5.0% and ASM inhibitor -29.7%.
O=C(Cc1ccc(Br)cc1)N1CCN(C(=O)c2ccco2)CC1 was read as Mm-Cpn inhibitor -1.9%, CCT modulator 1.3, USP2a block 0.9% and ASM inhibitor 0.2%.
Screening C(=N\n1cnnc1)/c1cccc(OCCOc2ccccc2)c1 returned Mm-Cpn inhibitor -0.1%, CCT modulator -84.0*, USP2a block 3.6% and ASM inhibitor -4.1%.
`Cc1ccc(OCCN(C)C(=O)C2CCC(=O)N(CC3CCCCC3)C2)cc1` (stereo unspecified) gave Mm-Cpn inhibitor -2.6%, CCT modulator -2.1, USP2a block 0.6% and ASM inhibitor -0.9%.
Screening COCCCN1C(=O)N(c2ccccc2)C(=O)C1CC(=O)Nc1ccccc1 (stereo unspecified) returned Mm-Cpn inhibitor -5.3%, CCT modulator -1.2, USP2a block -0.5% and ASM inhibitor 4.2%.
`Cc1sc2nc(-c3ccc(Br)cc3)oc(=O)c2c1C` gave Mm-Cpn inhibitor -0.8%, CCT modulator -37.9*, USP2a block -0.2% and ASM inhibitor 12.0%.
Cc1cc2oc(=O)cc(Cn3ncc(Cl)c(Cl)c3=O)c2cc1Cl was read as Mm-Cpn inhibitor -1.8%, CCT modulator -48.5*, USP2a block -0.8% and ASM inhibitor 9.5%.
Screening O=C(CSc1nnc(SCc2cccc3ccccc23)s1)c1ccc2c(c1)OCO2 returned Mm-Cpn inhibitor 44.7µM*, CCT modulator -27.3, USP2a block 1.9% and ASM inhibitor 5.4%.
CN1CCN(C(=O)c2ccc(F)c(F)c2)CC1 was read as Mm-Cpn inhibitor 1.9%, CCT modulator 0.6, USP2a block 4.0% and ASM inhibitor -3.6%.
`O=C(CCNS(=O)(=O)c1ccc(Br)cc1)N1CCCCCCC1` gave Mm-Cpn inhibitor -0.8%, CCT modulator 1.3, USP2a block -2.1% and ASM inhibitor 3.9%.
